These results are taken from PubChem BioAssay (NCATS).

Assay [1] has as its target Cytochrome P450 3A4 (Homo sapiens) (UniProt P08684). Description: qHTS Assay for Inhibitors and Substrates of Cytochrome P450 3A4 (AID 884). Further: on the % scale 0 is the no-effect control and ±100 the full control effect; nearly all actives have a fitted effect of over 50% in size. In outline: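 20 nM human CYP3A4 with 25 uM Luciferin-PPXE (at KM) in 200 mM KPO4, preincubated 10 min with compound; NADPH regeneration started a 60 min RT reaction. Luciferin detected by luminescence, normalized to 57 uM ketoconazole as full inhibition.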

Assay [2] can be described thus: Confirmation and Secondary Assay for Modulators of Hemoglobin Beta Chain Splicing at IVS2 654 locus (AID 910).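 Further: HeLa cells stably carrying EGFP split by mutant beta-globin IVS2-654 intron; % of control where 0% means no effect.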 In outline: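 HeLa cells stably expressing EGFP interrupted by β-globin IVS2-654 intron, seeded overnight in Opti-MEM/2% FCS, then treated 2 days at 37 °C. Restored splicing read as total peak GFP intensity per well by laser scanning cytometry (488 nm excitation, 500–520 nm emission); 500 nM antisense PNA as control.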

The nature of assay [3]: Confirmation and Secondary Assay for Modulators of Hemoglobin Beta Chain Splicing at IVS2 705 locus (AID 930).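 Further: HeLa cells stably expressing the EGFP-705 splicing reporter; GFP fluorescence per well restored by corrected splicing of the IVS2-705 intron in EGFP; % of control where 0% means no effect.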 In outline: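 HeLa cells stably carrying EGFP interrupted by mutant beta-globin intron 2 (IVS2-705) treated 2 days at 37C with compound; 500 nM antisense PNA as control. Correct splicing read as total peak GFP intensity per well by laser-scanning cytometry.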
A short description of assay [4]: qHTS Assay for Lipid Storage Modulators (AID 1519; calls by dose curve; on activity change, negative = inhibition: on the % scale 0 is the no-effect control and ±100 the full control effect). Conditions: Drosophila S3 cells, BODIPY lipid droplet/cell ratio, laser cytometry, cells loaded with oleic acid; for activity change, negative = inhibition: at 57.5 µM (top of the series). In outline:
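Cells seeded at 5,000 per well were treated with compounds over a concentration series and loaded with oleic acid (400 uM, as added). Lipid droplet fluorescence (488 nm excitation, 500-530 nm channel) was read by laser-scanning cytometry and normalized to 20 uM Triacsin C.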
For orientation: In qHTS, concentration-response curves come from the screen itself.

Assay [5] addresses Ubiquitin carboxyl-terminal hydrolase 1 (Homo sapiens) (UniProt O94782). Description: Inhibitors of USP1/UAF1: Pilot qHTS (AID 504865).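 Further: rhodamine fluorescence freed from ubiquitin-rhodamine substrate followed over time; top concentration of the series differs between compounds; on the % scale 0 is the no-effect control and ±100 the full control effect; nearly all actives have a fitted effect of over 35% in size.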 In outline:
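Enzyme-free wells gave the negative control, while test wells held 1nM USP1/UAF1 preincubated with compound for 15 min at room temperature. Ub-Rho at 150nM final started the reaction, and fluorescence at 480/540 nm was recorded kinetically.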

Where [6] appears, read: measured here: cell count channel max response.
[7] abbreviates: measured here: lipid channel max response.

SMILES strings stand for the structures. Results filed as inconclusive are left out. Active and inactive are the calls of the source. Unless noted, the call rests on the fitted dose curve; in most records, active means well fitted curve in the direction sought with a large enough effect; inconclusive means small, poorly fitted or top-dose-only effect, or another doubt; inactive means no such curve, though single readings can be large; an effect the other way counts as inactive or inconclusive.

Chain of Ubiquitin carboxyl-terminal hydrolase 1 (Homo sapiens) (O94782 whole entry, looked up): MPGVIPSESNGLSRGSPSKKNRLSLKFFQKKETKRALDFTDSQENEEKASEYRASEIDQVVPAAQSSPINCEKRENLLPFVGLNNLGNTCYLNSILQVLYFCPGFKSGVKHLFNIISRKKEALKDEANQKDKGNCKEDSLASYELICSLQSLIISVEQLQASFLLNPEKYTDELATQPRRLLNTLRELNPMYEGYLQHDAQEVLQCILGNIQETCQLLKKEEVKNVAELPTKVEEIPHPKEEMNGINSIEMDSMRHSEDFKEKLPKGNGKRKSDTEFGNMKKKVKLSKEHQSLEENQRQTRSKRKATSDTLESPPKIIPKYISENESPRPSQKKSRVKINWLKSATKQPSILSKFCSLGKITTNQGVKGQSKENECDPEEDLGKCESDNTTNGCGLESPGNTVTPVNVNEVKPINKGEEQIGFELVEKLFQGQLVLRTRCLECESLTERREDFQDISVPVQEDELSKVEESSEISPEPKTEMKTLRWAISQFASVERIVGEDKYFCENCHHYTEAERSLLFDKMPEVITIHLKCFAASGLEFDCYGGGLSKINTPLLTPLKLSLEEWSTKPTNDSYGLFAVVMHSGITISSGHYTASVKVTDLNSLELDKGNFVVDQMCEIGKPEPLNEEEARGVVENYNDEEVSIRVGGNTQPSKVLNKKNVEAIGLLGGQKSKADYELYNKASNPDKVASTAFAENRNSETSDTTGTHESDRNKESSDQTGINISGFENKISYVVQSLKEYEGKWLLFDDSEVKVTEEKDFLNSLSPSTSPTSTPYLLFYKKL
Chain of Cytochrome P450 3A4 (Homo sapiens) (P08684 whole entry, looked up): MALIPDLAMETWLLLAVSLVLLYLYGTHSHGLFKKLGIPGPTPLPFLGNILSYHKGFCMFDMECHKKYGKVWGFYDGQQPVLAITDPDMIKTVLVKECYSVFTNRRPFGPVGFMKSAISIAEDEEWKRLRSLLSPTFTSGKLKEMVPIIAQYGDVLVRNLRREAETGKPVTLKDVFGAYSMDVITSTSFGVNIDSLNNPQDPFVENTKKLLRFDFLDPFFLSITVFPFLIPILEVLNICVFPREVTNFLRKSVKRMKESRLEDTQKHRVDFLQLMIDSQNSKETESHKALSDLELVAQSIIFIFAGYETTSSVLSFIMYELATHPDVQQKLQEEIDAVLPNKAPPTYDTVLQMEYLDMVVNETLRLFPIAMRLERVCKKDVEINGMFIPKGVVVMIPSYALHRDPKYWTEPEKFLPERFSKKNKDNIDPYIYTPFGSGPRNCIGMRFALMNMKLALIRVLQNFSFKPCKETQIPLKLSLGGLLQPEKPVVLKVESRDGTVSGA

For `C#CCCCCCCCCCCCC(=O)CC(O)COC(C)=O` (stereo not given), the Potency entry in assay [1], in assay [2], in assay [3] and in assay [5] was “inactive” each time. Besides, the activity change, negative = inhibition in assay [4] is 3.5% (inactive). Further, the max response was found to be 13.4% in assay [4] (setting [6]) and 17.1% in assay [4] (setting [7]).
As to `CC1(C)C=Cc2cc3ccc(=O)oc3cc2O1`, the Potency result in assay [1], in assay [2], in assay [3] and in assay [5] was “inactive” each time. Moreover, in assay [4], the activity change, negative = inhibition was 11.6% (inactive). The max response in assay [4] (setting [6]) was -4.2%; in assay [4] (setting [7]), 7.43%.
Regarding `O=C(NCO)c1cccnc1`, the Potency entry in assay [1], in assay [2], in assay [3] and in assay [5] was “inactive” in each case. Further, the activity change, negative = inhibition in assay [4] was 5.95% (inactive). The results for the max response in assay [4] (setting [6]) and in assay [4] (setting [7]) were 14.8% and 25.7%, respectively.
Consider `Nc1ncnc2c1ncn2C1OC(COP(=O)(O)O)C(O)C1O` (stereo not given), for which the Potency entry in assay [1], in assay [2], in assay [3] and in assay [5] was “inactive” each time. The activity change, negative = inhibition in assay [4] was 5.46% (inactive). The max response was 29.6% in assay [4] (setting [6]) and 41.9% in assay [4] (setting [7]).
`C=C1CCC(C2CC(=O)OC2=O)C(=O)CCC2C1CC2(C)C` (stereo not given): the Potency result in assay [1], in assay [2], in assay [3] and in assay [5] was “inactive” each time. In addition, the activity change, negative = inhibition in assay [4] was 4.44% (inactive). Also, the max response worked out at 19.1% in assay [4] (setting [6]) and 26.1% in assay [4] (setting [7]).
As to `CC(C)C1COc2cc3oc(=O)ccc3cc2O1` (stereo not given), the Potency result in assay [1], in assay [2], in assay [3] and in assay [5] was “inactive” throughout. In assay [4], the activity change, negative = inhibition is 9.84% (inactive). Further, the max response in assay [4] (setting [6]) turned out to be 6%; in assay [4] (setting [7]), 13.7%.
`CC(=O)OC1CC[C@@]2(C)C3=CC(=O)[C@]4(C)C(CC5OC6(OCC(C)CC6Br)C(C)C54)C3CC[C@H]2C1` (stereo not given in full): the Potency result in assay [1], in assay [2], in assay [3] and in assay [5] was “inactive” each time. In assay [4], the activity change, negative = inhibition was -8.55% (inactive). For the same molecule, the results for the max response in assay [4] (setting [6]) and in assay [4] (setting [7]) were -17.7% and -20.5%, respectively.
Take `CC(=O)N1CCCC1C(=O)O` (stereo not given): the Potency result in assay [1], in assay [2], in assay [3] and in assay [5] was “inactive” in each case. Also, the activity change, negative = inhibition in assay [4] was 7.19% (inactive). Besides, the max response in assay [4] (setting [6]) was found to be 1.45%; in assay [4] (setting [7]), 9.22%.
As to `O=C(Oc1cc(OC(=O)c2ccccc2)c2c(c1)OC(c1ccc(OC(=O)c3ccccc3)c(OC(=O)c3ccccc3)c1)[C@@H](OC(=O)c1ccccc1)C2)c1ccccc1` (stereo not given in full), the Potency result in assay [1], in assay [2], in assay [3] and in assay [5] was “inactive” throughout. Also, the activity change, negative = inhibition in assay [4] was -8.04% (inactive). Also, the max response in assay [4] (setting [6]) came to 23.3%; in assay [4] (setting [7]), 15.7%.
In the case of `CC1(C)OC2C(CO)OC(n3cnc4c(=O)[nH]c(N)nc43)C2O1` (stereo not given), the Potency entry in assay [1], in assay [2], in assay [3] and in assay [5] was “inactive” each time. In addition, the activity change, negative = inhibition in assay [4] is 4.01% (inactive). For the same molecule, the values for the max response in assay [4] (setting [6]) and in assay [4] (setting [7]) were 24% and 28%, respectively.
`COC(=O)C1=CO[C@@H](O[C@H]2OC(CO)C(O)C(O)C2O)C2C1CC(O)C2C` (stereo not given in full): the Potency result in assay [1], in assay [2], in assay [3] and in assay [5] was “inactive” in each case. In addition, in assay [4], the activity change, negative = inhibition was 6.73% (inactive). Also, the max response in assay [4] (setting [6]) amounted to 11.3%; in assay [4] (setting [7]), 19.4%.
`Cc1cn(C2CCC(CO)O2)c(=O)[nH]c1=O` (stereo not given): the Potency result in assay [1], in assay [2], in assay [3] and in assay [5] was “inactive” throughout. Further, the activity change, negative = inhibition in assay [4] was 4.05% (inactive). Moreover, the max response in assay [4] (setting [6]) is 13.1%; in assay [4] (setting [7]), 17.4%.
In the case of `CC(C)c1c(O)c(-c2cc3c(c(C(C)C)c2O)CCC2C(C)(C)CCC[C@@]32C)cc2c1CCC1C(C)(C)CCC[C@@]21C` (stereo not given in full), the Potency result in assay [1], in assay [2], in assay [3] and in assay [5] was “inactive” each time. Moreover, the activity change, negative = inhibition in assay [4] is 8.62% (inactive). The max response amounted to 4.25% in assay [4] (setting [6]) and 16.8% in assay [4] (setting [7]).
`CC1O[C@@H](Oc2c(-c3ccc(O)c(O)c3)oc3cc(O)cc(O)c3c2=O)C(O)C(O)C1O` (stereo not given in full): the Potency result in assay [1], in assay [2], in assay [3] and in assay [5] was “inactive” in each case. Further, the activity change, negative = inhibition in assay [4] is 10.2% (inactive). For the same molecule, the max response in assay [4] (setting [6]) was 19.3%; in assay [4] (setting [7]) it was 40.6%.
With `CC(C)(O)C1CC[C@@]2(C)C3CCC4[C@@]5(C)CCCC(C)(C)C5C(O)C[C@]4(C)[C@]3(C)CC[C@@H]12` (stereo not given in full), the Potency result in assay [1], in assay [2], in assay [3] and in assay [5] was “inactive” each time. The activity change, negative = inhibition in assay [4] was 5.94% (inactive). Also, the results for the max response in assay [4] (setting [6]) and in assay [4] (setting [7]) were 19.9% and 27.3%, respectively.
With `CC(=O)Oc1ccc2c(c1)CCC1C2CC[C@]2(C)C(=O)CCC12` (stereo not given in full), the Potency entry in assay [1], in assay [2], in assay [3] and in assay [5] was “inactive” throughout. The activity change, negative = inhibition in assay [4] is -6.33% (inactive). The max response was -13.1% in assay [4] (setting [6]) and -17.8% in assay [4] (setting [7]).
Turning to `COc1c2ccccc2nc2occc12`, the Potency result in assay [1], in assay [2], in assay [3] and in assay [5] was “inactive” each time. The activity change, negative = inhibition in assay [4] is 9.64% (inactive). Besides, the max response worked out at 24.3% in assay [4] (setting [6]) and 38.1% in assay [4] (setting [7]).
Regarding `CS(=O)(=O)c1ccc(C(O)C(CO)NC(=O)C(Cl)Cl)cc1` (stereo not given), the Potency entry in assay [1], in assay [2], in assay [3] and in assay [5] was “inactive” throughout. Moreover, the activity change, negative = inhibition in assay [4] was 6.29% (inactive). Also, the max response was determined as 3.52% in assay [4] (setting [6]) and 13.6% in assay [4] (setting [7]).
With `CC(=O)/C=C\C1[C@]2(C)CCCC(C)(C)C2CC[C@@]1(C)O` (stereo not given in full), the Potency entry in assay [1], in assay [2], in assay [3] and in assay [5] was “inactive” throughout. Moreover, the activity change, negative = inhibition in assay [4] is 3.07% (inactive). For the same molecule, the max response in assay [4] (setting [6]) is -10.9%; in assay [4] (setting [7]), -8.32%.
Turning to `CC(=O)OCC(=O)[C@]1(O)C(OC(C)=O)CC2C3CCC4=CC(=O)C=C[C@@]4(C)[C@]3(F)C(O)C[C@]21C` (stereo not given in full), the Potency result in assay [1], in assay [2], in assay [3] and in assay [5] was “inactive” throughout. Also, in assay [4], the activity change, negative = inhibition was 2.18% (inactive). For the same molecule, the max response was 7.55% in assay [4] (setting [6]) and 12.5% in assay [4] (setting [7]).
On to `O=c1[nH]c(Cl)nc2c1ncn2C1OC(CO)C(O)C1O` (stereo not given), for which the Potency entry in assay [1], in assay [2], in assay [3] and in assay [5] was “inactive” throughout. For the same molecule, in assay [4], the activity change, negative = inhibition was 5.69% (inactive). In addition, the max response stood at 2.53% in assay [4] (setting [6]) and 10.3% in assay [4] (setting [7]).
Consider `CC1CC[C@@]2(OC1)OC1CC3C4CC[C@@H]5CC(O)CC[C@@]5(C)C4CC[C@]3(C)C1C2C` (stereo not given in full), for which the Potency result in assay [1], in assay [2], in assay [3] and in assay [5] was “inactive” throughout. Besides, the activity change, negative = inhibition in assay [4] is 4.69% (inactive). Further, the max response in assay [4] (setting [6]) came out at 11.7%; in assay [4] (setting [7]) it was 17.1%.
Take `NC(CSCSCC(N)C(=O)O)C(=O)O` (stereo not given): the Potency entry in assay [1], in assay [2], in assay [3] and in assay [5] was “inactive” each time. In assay [4], the activity change, negative = inhibition was 1.54% (inactive). The max response in assay [4] (setting [6]) came out at 7.28%; in assay [4] (setting [7]), 12.4%.
As for `C=C(C)C1Cc2c(ccc(C(=O)O)c2O)O1` (stereo not given), the Potency result in assay [1], in assay [2], in assay [3] and in assay [5] was “inactive” throughout. In addition, in assay [4], the activity change, negative = inhibition was 5.26% (inactive). In addition, the figures for the max response in assay [4] (setting [6]) and in assay [4] (setting [7]) were 17% and 23.8%, respectively.
Regarding `COc1ccc2c(c1)O[C@@H]1c3ccc(OC)cc3OCC21` (stereo not given in full), the Potency result in assay [1], in assay [2], in assay [3] and in assay [5] was “inactive” in each case. Further, in assay [4], the activity change, negative = inhibition was 3.42% (inactive). Also, the max response in assay [4] (setting [6]) worked out at 4.03%; in assay [4] (setting [7]), 9.6%.
